From PubChem BioAssay (NCATS) come the findings set out here.

Results filed as inconclusive are left out. Calls of active or inactive are those of the source. Unless noted, how the calls were made is not given here.

A short description of test [1]: qHTS profiling for inhibitors of Plasmodium falciparum (HB3) proliferation (AID 743324; active means well fitted curve in the direction sought with a large enough effect; an effect the other way counts as inactive or inconclusive;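 further: 100% = DMSO vehicle wells and 0% = artemisinin-treated control wells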). Conditions: Plasmodium falciparum HB3 blood-stage proliferation; at 28.7 µM (top of the series) unless noted. The essentials: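 SYBR Green fluorescence (485 ex/535 em) of lysed cultures, incubated overnight at room temperature in the dark, quantifies parasite DNA. Infected erythrocytes at 0.3% parasitemia and 2.5% hematocrit were exposed 72 h; values normalized to DMSO and 0.29 uM artemisinin controls.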

A short description of test [2]: qHTS profiling of the MIPE4 collection as inhibitors of Plasmodium falciparum (3D7) proliferation (AID 743344).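 Further: scaled between DMSO vehicle wells and 0.29 µM artemisinin as full inhibition.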 The note with it: P. falciparum 3D7 in erythrocytes, SYBR Green DNA fluorescence, 72 h; at 28.5 µM (top of the series) unless noted. The essentials:
(§1)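 Parasite DNA was quantified by SYBR Green I fluorescence (ex 485, em 535 nm) after overnight lysis in saponin/Triton buffer at room temperature. Cultures at 0.3% parasitemia and 2.5% hematocrit were first exposed to compound for 72 h at 37 C; signals were normalised to artemisinin (0.29 uM) and vehicle wells.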

Test [3] in a line: qHTS profiling of the MIPE4 collection as inhibitors of Plasmodium falciparum (DD2) proliferation (AID 743345). Conditions: P. falciparum Dd2 in erythrocytes, SYBR Green DNA, 72 h; at 28.5 µM (top of the series) unless noted. An outline of the steps:
as §1

Test [4] can be described thus: qHTS profiling of the MIPE4 collection as inhibitors of Plasmodium falciparum (DD2) proliferation (Rep 2) (AID 743346). Conditions: P. falciparum Dd2 in erythrocytes, SYBR Green DNA, 72 h; at 28.5 µM (top of the series) unless noted. The essentials:
as §1

The nature of test [5]: qHTS profiling of the MIPE4 collection as inhibitors of Plasmodium falciparum (HB3) proliferation (AID 743347).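 Further: plate controls were DMSO vehicle wells for no effect and artemisinin wells for full effect.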 The note with it: P. falciparum HB3 in erythrocytes, SYBR Green DNA, 72 h; at 28.5 µM (top of the series) unless noted. An outline of the steps:
as §1

A short description of test [6]: High-throughput drug toxicity screening in the BPDCN cell line Gen2.2 (AID 1224824).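 Further: cells exposed to compounds for 48 h before reading.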 Conditions: Gen2.2 BPDCN cells; at 45.8 µM (top of the series) unless noted. The essentials:
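CellTiter-Glo luminescence read after 48 h compound exposure at 37 C defines viability; percent activity set with DMSO as 100% and bortezomib (9.2 uM final) as 0%. 500 exponentially growing cells per well, RPMI plus 10% FBS.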

Test [7] can be described thus: High-throughput drug toxicity screening in the BPDCN cell line Cal-1 (AID 1224825). Conditions: Cal-1 BPDCN cell viability, qHTS; at 45.8 µM (top of the series) unless noted. The essentials: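 Viability of the BPDCN line Cal-1 is measured as ATP-based luminescence (CellTiter-Glo) following 48 h incubation with compounds. Percent activity uses DMSO-treated wells as 100% and 9.2 uM bortezomib as 0%.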

Test [8] in a line: qHTS assay for measurement of the activity of small molecule inhibitors on Zika virus induced Caspase-3 activity in human iPSC derived neural progenitor cells (hNPCs) (AID 1224857; active means well fitted curve in the direction sought with a large enough effect; an effect the other way counts as inactive or inconclusive; further: % of control where 0% means no effect; nearly all actives have a fitted effect of over 65% in size). The essentials:
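hNPCs seeded 350 cells/well, cultured 16–20 h; compounds added 1 h before ZIKV (2 FFU/cell), 37 C 6 h. Caspase-Glo 3/7 luminescence after 30 min RT; % inhibition from induction scaled to uninfected (0%) and infected (100%) wells.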

Test [9] can be described thus: qHTS Screen of the MIPE 4.0 Collection Against Ewings Sarcoma (RDES) (AID 1259252; active means well fitted curve in the direction sought with a large enough effect; an effect the other way counts as inactive or inconclusive; further: nearly all actives have a fitted effect of over 35% in size; further: potency means the concentration at half of the fitted maximal effect). An outline of the steps:
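Compound titrations go onto adherent log-phase cells 4 h after seeding, incubate 48 h at 37C, then CellTiter-Glo luminescence reports viability relative to DMSO and cell-free controls.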

Test [10] in a line: qHTS assay for measurement of the activity of small molecule inhibitors on Zika virus induced Caspase-3 activity in human astrocytoma cells (AID 1224859; active means well fitted curve in the direction sought with a large enough effect; an effect the other way counts as inactive or inconclusive;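 further: plate controls were ZIKV-infected untreated cells for no effect and uninfected cells for full effect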). An outline of the steps:
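Luminescence read-out (Caspase-Glo 3/7, 30 min RT) of caspase activity in SNB-19 cells infected 6 h with ZIKV, 2 FFU/cell, after 1 h compound pretreatment; % inhibition from induction normalised to uninfected (0%) and infected (100%) wells.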

`CCN(CC)CCCCNc1nc2cc(Cl)c(Cl)cc2nc1-c1ccc(-c2cccs2)s1` gave a remaining proliferation (% of control), lower = more inhibition in [1] of 4.08%. The same molecule yielded a parasite growth, % of DMSO control in test [2] of 9.66%. Moreover, the parasite growth remaining, % of DMSO control (lower = more inhibition) in test [3] was found to be 10.5%. Also, the parasite growth, % of control (lower = inhibition) in test [4] came out at 19.1%. Moreover, the growth, % of control in [5] was determined as 5.94%. Further, in test [6], the cell viability, % of control (lower = more cytotoxic) came out at 5.29%. Besides, the viability (% of control) in test [7] worked out at 4.45%. The Potency entry in test [8] is “inactive”.

`COc1nccc(-c2c(-c3ccc(F)cc3)ncn2C2CCNCC2)n1` returned a parasite growth, % of DMSO control in test [2] of 36.4%. The parasite growth remaining, % of DMSO control (lower = more inhibition) in test [3] is 51.4%. In addition, the growth, % of control in test [5] was found to be 35.6%. Further, in test [6], the cell viability, % of control (lower = more cytotoxic) came out at 136%. Further, in test [7], the viability (% of control) was determined as 73.4%. The Potency result in test [8] is “inactive”.

`NC(=O)c1nnn(Cc2cc(Cl)c(C(=O)c3ccc(Cl)cc3)c(Cl)c2)c1N`: the parasite growth, % of DMSO control in test [2] was determined as 23.3%. In addition, the parasite growth remaining, % of DMSO control (lower = more inhibition) in test [3] is 33.4%. Also, the parasite growth, % of control (lower = inhibition) in [4] amounted to 37%. This molecule also showed a growth, % of control in test [5] of 6.97%. Besides, the cell viability, % of control (lower = more cytotoxic) in test [6] is 390%. Besides, in test [7], the viability (% of control) was found to be 45.1%. For the same molecule, the Potency entry in test [8] is “inactive”.

As for `CC1CCN(c2cc(N3CCN(C)CC3)ccc2NC(=O)c2cc(C#N)c[nH]2)CC1`, the parasite growth, % of DMSO control in test [2] was found to be 39.9%. Further, the parasite growth remaining, % of DMSO control (lower = more inhibition) in test [3] was 80.6%. Also, the parasite growth, % of control (lower = inhibition) in [4] was found to be 36.9%. In [5], this molecule gave a growth, % of control of 50.4%. For the same molecule, the cell viability, % of control (lower = more cytotoxic) in test [6] was 107%. In addition, the viability (% of control) in [7] was 104%. Also, the Potency entry in [8] was “inactive”. In addition, the Potency in test [9] is 26.4 µM (active).

`COc1ccc(Cn2ccc3ccc(C(=O)NO)cc32)cc1`: the parasite growth remaining, % of DMSO control (lower = more inhibition) in test [3] came out at 13.4%. In addition, the parasite growth, % of control (lower = inhibition) in test [4] came out at 8.17%. Also, the growth, % of control in [5] amounted to 3.68%. Also, in test [6], the cell viability, % of control (lower = more cytotoxic) is 250%. Also, the Potency result in test [8] and in [10] was “inactive” each time.

With `COc1nccc(-c2c(-c3ccc(F)cc3)ncn2C2CCC(O)CC2)n1` (stereo unspecified), in test [2], the parasite growth, % of DMSO control came out at 42.3%. The parasite growth, % of control (lower = inhibition) in [4] was determined as 52.5%. The molecule also displayed a growth, % of control in [5] of 28.5%. In test [6], the cell viability, % of control (lower = more cytotoxic) was 192%. Moreover, the Potency entry in test [8] and in test [10] was “inactive” throughout.

Turning to `CN(C(Cc1ccc(OS(=O)(=O)c2cccc3cnccc23)cc1)C(=O)N1CCN(c2ccccc2)CC1)S(=O)(=O)c1cccc2cnccc12` (stereo unspecified), in test [3], the parasite growth remaining, % of DMSO control (lower = more inhibition) is 7.38%. In addition, the parasite growth, % of control (lower = inhibition) in test [4] worked out at 10.8%. For the same molecule, the growth, % of control in test [5] amounted to 8.15%. In addition, the cell viability, % of control (lower = more cytotoxic) in test [6] is 116%. Moreover, the Potency result in test [8] and in test [10] was “inactive” each time.

As to `Cc1cc(OCCCS(C)(=O)=O)cc(C)c1-c1cccc(COc2ccc3c(c2)OC[C@H]3CC(=O)O)c1`, in test [2], the parasite growth, % of DMSO control amounted to 52.2%. The parasite growth remaining, % of DMSO control (lower = more inhibition) in test [3] came out at 34.3%. Besides, the parasite growth, % of control (lower = inhibition) in test [4] was 61.9%. Moreover, the growth, % of control in [5] was found to be 90.9%. Moreover, the cell viability, % of control (lower = more cytotoxic) in [6] turned out to be 168%. Also, the Potency entry in test [8] and in [10] was “inactive” in each case.

`COc1cc2ncn(-c3cc(OCc4ccccc4S(C)(=O)=O)c(C#N)s3)c2cc1OC` showed a parasite growth, % of DMSO control in test [2] of 76.2%. In addition, the parasite growth remaining, % of DMSO control (lower = more inhibition) in test [3] turned out to be 103%. For the same molecule, the parasite growth, % of control (lower = inhibition) in [4] came to 75.9%. In addition, in test [5], the growth, % of control turned out to be 90.8%. The cell viability, % of control (lower = more cytotoxic) in test [6] was found to be 146%. The Potency result in test [8] and in test [10] was “inactive” throughout.

Take `O=C1C(c2c(O)[nH]c3ccccc23)=Nc2ccccc21`: the parasite growth, % of DMSO control in [2] is 90.1%. Further, the parasite growth, % of control (lower = inhibition) in test [4] stood at 73.7%. For the same molecule, the growth, % of control in test [5] was determined as 98.4%. The cell viability, % of control (lower = more cytotoxic) in test [6] is 52.3%. In addition, the Potency result in [8] and in [10] was “inactive” in each case. Moreover, the Potency in test [9] is 0.469 µM (active).

With `CCCCC(C)(C)[C@H](O)C=C[C@H]1[C@H](O)CC(=O)[C@H]1CC=CCCCC(=O)O`, the parasite growth, % of DMSO control in test [2] amounted to 76.7%. Besides, the parasite growth remaining, % of DMSO control (lower = more inhibition) in [3] worked out at 135%. In test [5], this molecule displayed a growth, % of control of 75.8%. In addition, in [6], the cell viability, % of control (lower = more cytotoxic) was 29.2%. Besides, the Potency entry in test [8], in test [10] and in test [9] was “inactive” each time.

Molecule `CCC[C@@H](NC(=O)[C@@H]1[C@H]2CCC[C@@H]2CN1C(=O)[C@@H](NC(=O)[C@@H](NC(=O)c1cnccn1)C1CCCCC1)C(C)(C)C)C(=O)C(=O)NC1CC1` had a parasite growth, % of DMSO control in test [2] of 9.1%. In test [3], the parasite growth remaining, % of DMSO control (lower = more inhibition) came to 61.2%. Further, in test [4], the parasite growth, % of control (lower = inhibition) worked out at 19.9%. In test [5], the growth, % of control worked out at 10.3%. Further, in test [6], the cell viability, % of control (lower = more cytotoxic) came to 48.1%. Also, the Potency result in test [8], in test [10] and in test [9] was “inactive” throughout.

`OC[C@H]1O[C@@H](Oc2ccc(O)cc2)[C@H](O)[C@@H](O)[C@H]1O` had a parasite growth, % of DMSO control in [2] of 82.1%. In addition, in test [4], the parasite growth, % of control (lower = inhibition) was 127%. In addition, the growth, % of control in test [5] was 93.4%. The cell viability, % of control (lower = more cytotoxic) in test [6] worked out at 146%. Also, the Potency entry in test [8] and in test [10] was “inactive” in each case.

As to `CC[C@H]1OC(=O)[C@H](C)[C@@H](O[C@H]2C[C@@](C)(OC)[C@@H](O)[C@H](C)O2)[C@H](C)[C@@H](O[C@@H]2O[C@H](C)C[C@H](N(C)C)[C@H]2O)[C@](C)(O)C[C@H](C)C(=NOCOCCOC)[C@H](C)[C@@H](O)[C@]1(C)O`, the parasite growth, % of DMSO control in test [2] was 53.1%. For the same molecule, the parasite growth remaining, % of DMSO control (lower = more inhibition) in test [3] amounted to 62.4%. Further, in test [5], the growth, % of control amounted to 82.6%. Besides, the cell viability, % of control (lower = more cytotoxic) in test [6] was found to be 129%. Further, the Potency entry in test [8], in test [10] and in test [9] was “inactive” in each case.
